Assay results published in the supplement of paper PMC4022240.
± gives the standard deviation.

T1: HaloTag-ATRX ADD domain (163-292)
T1 chain: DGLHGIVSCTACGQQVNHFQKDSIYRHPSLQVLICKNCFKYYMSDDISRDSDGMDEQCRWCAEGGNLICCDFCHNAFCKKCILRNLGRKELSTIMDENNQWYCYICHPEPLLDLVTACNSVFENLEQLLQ


Target: T1, HaloTag-ATRX ADD domain (163-292)
Assay: peptide microarray binding signal (635 nm), min-max normalized on array (fraction of array maximum); higher = stronger binding
Conditions: peptide region: Unmod H2B variant; binder concentration: 50 nM
Summary of the method: (§1)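 Triplicate spots of histone 13-mer peptide–cellulose conjugates with a Cy3 tracer were printed on nitrocellulose and probed for 1 h at 4°C with biotin-labelled HaloTag reader fusions (10 nM to 1 μM) plus streptavidin-Alexa Fluor 647 or rabbit histone antibodies (1:10,000 to 1:2,000) plus anti-rabbit Alexa 647. An Axon GenePix 4000B read the 635 nm channel. Binding signal is the spot-triplicate mean intensity after min-max scaling within each library.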

| Binder | peptide microarray binding signal |
| --- | --- |
| KAQKKDGKKRKRS [Unmod H2B variant K A Q K K D G K K R K R S] | 0.0176 ± 0.012 |
| PEPTKSAPAPKKG [Unmod H2B variant P E P T K S A P A P K K G] | 0.006019 ± 5.5e-05 |
| PELAKSAPAPKKG [Unmod H2B variant P E L A K S A P A P K K G] | 0.00618 ± 0.00062 |
| APKKGSKKAVTKA [Unmod H2B variant A P K K G S K K A V T K A] | 0.00705 ± 0.00011 |
| GISSKAMGIMNSF [Unmod H2B variant G I S S K A M G I M N S F] | 0.00856 ± 0.00082 |
| KRSRKESYSIYVY [Unmod H2B variant K R S R K E S Y S I Y V Y] | 0.00561 ± 0.00019 |
| ISKKGFKKAVVKT [Unmod H2B variant I S K K G F K K A V V K T] | 0.00683 ± 0.00024 |
| PDPAKSAPAPKKG [Unmod H2B variant P D P A K S A P A P K K G] | 0.0068 ± 0.00035 |
| PKKGSKKAVTKAQ [Unmod H2B variant P K K G S K K A V T K A Q] | 0.00561 ± 0.00027 |
| VPKKGSKKAINKA [Unmod H2B variant V P K K G S K K A I N K A] | 0.00639 ± 0.00069 |

Same assay, conditions: peptide region: Unmod H2B variant; binder concentration: 500 nM

| Binder | peptide microarray binding signal |
| --- | --- |
| KAQKKDGKKRKRS [Unmod H2B variant K A Q K K D G K K R K R S] | 0.00876 ± 0.00031 |
| PEPTKSAPAPKKG [Unmod H2B variant P E P T K S A P A P K K G] | 0.0126 ± 0.00066 |
| PELAKSAPAPKKG [Unmod H2B variant P E L A K S A P A P K K G] | 0.0121 ± 0.001 |
| APKKGSKKAVTKA [Unmod H2B variant A P K K G S K K A V T K A] | 0.00729 ± 0.00014 |
| GISSKAMGIMNSF [Unmod H2B variant G I S S K A M G I M N S F] | 0.0227 |
| KRSRKESYSIYVY [Unmod H2B variant K R S R K E S Y S I Y V Y] | 0.0029 ± 0.00042 |
| ISKKGFKKAVVKT [Unmod H2B variant I S K K G F K K A V V K T] | 0.0118 ± 0.00025 |
| PDPAKSAPAPKKG [Unmod H2B variant P D P A K S A P A P K K G] | 0.00538 ± 0.00012 |
| PKKGSKKAVTKAQ [Unmod H2B variant P K K G S K K A V T K A Q] | 0.008048 ± 4.3e-05 |
| VPKKGSKKAINKA [Unmod H2B variant V P K K G S K K A I N K A] | 0.0081 ± 0.00015 |

What follows are binders tested against HaloTag-ING2 PHD (mouse Ing2 200-280) in the same assay as above. Conditions: peptide region: Unmod H2B variant; binder concentration: 10 nM.
Summary of the method: as §1

| Binder | peptide microarray binding signal |
| --- | --- |
| KAQKKDGKKRKRS [Unmod H2B variant K A Q K K D G K K R K R S] | 0.00275 |
| PEPTKSAPAPKKG [Unmod H2B variant P E P T K S A P A P K K G] | 0.0173 ± 0.011 |
| PELAKSAPAPKKG [Unmod H2B variant P E L A K S A P A P K K G] | 0.0037 ± 8.6e-05 |
| APKKGSKKAVTKA [Unmod H2B variant A P K K G S K K A V T K A] | 0.00185 ± 1.9e-05 |
| GISSKAMGIMNSF [Unmod H2B variant G I S S K A M G I M N S F] | 0.00913 ± 0.00027 |
| KRSRKESYSIYVY [Unmod H2B variant K R S R K E S Y S I Y V Y] | 0.00179 ± 4.2e-05 |
| ISKKGFKKAVVKT [Unmod H2B variant I S K K G F K K A V V K T] | 0.00227 ± 7.3e-05 |
| PDPAKSAPAPKKG [Unmod H2B variant P D P A K S A P A P K K G] | 0.00358 ± 0.00019 |
| PKKGSKKAVTKAQ [Unmod H2B variant P K K G S K K A V T K A Q] | 0.00275 ± 0.00016 |
| VPKKGSKKAINKA [Unmod H2B variant V P K K G S K K A I N K A] | 0.00263 ± 3.9e-05 |

Same assay, conditions: peptide region: Unmod H2B variant; binder concentration: 100 nM

| Binder | peptide microarray binding signal |
| --- | --- |
| KAQKKDGKKRKRS [Unmod H2B variant K A Q K K D G K K R K R S] | 0.00461 ± 0.00031 |
| PEPTKSAPAPKKG [Unmod H2B variant P E P T K S A P A P K K G] | 0.0103 ± 0.0017 |
| PELAKSAPAPKKG [Unmod H2B variant P E L A K S A P A P K K G] | 0.0085 ± 0.0029 |
| APKKGSKKAVTKA [Unmod H2B variant A P K K G S K K A V T K A] | 0.00446 ± 0.00013 |
| GISSKAMGIMNSF [Unmod H2B variant G I S S K A M G I M N S F] | 0.0416 ± 0.0056 |
| KRSRKESYSIYVY [Unmod H2B variant K R S R K E S Y S I Y V Y] | 0.000496 ± 9.7e-06 |
| ISKKGFKKAVVKT [Unmod H2B variant I S K K G F K K A V V K T] | 0.00602 ± 0.00021 |
| PDPAKSAPAPKKG [Unmod H2B variant P D P A K S A P A P K K G] | 0.004039 ± 3.4e-05 |
| PKKGSKKAVTKAQ [Unmod H2B variant P K K G S K K A V T K A Q] | 0.00354 ± 0.00011 |
| VPKKGSKKAINKA [Unmod H2B variant V P K K G S K K A I N K A] | 0.0056 ± 0.00078 |

What follows are binders tested against anti-H3K4me3 antibody ab8580 in the same assay as above. Conditions: peptide region: Unmod H2B variant; binder concentration: 1:2,000 dilution.
Summary of the method: as §1

| Binder | peptide microarray binding signal |
| --- | --- |
| KAQKKDGKKRKRS [Unmod H2B variant K A Q K K D G K K R K R S] | 0.000415 ± 4.2e-06 |
| PEPTKSAPAPKKG [Unmod H2B variant P E P T K S A P A P K K G] | 0.001 ± 0.0001 |
| PELAKSAPAPKKG [Unmod H2B variant P E L A K S A P A P K K G] | 0.0013 ± 0.00034 |
| APKKGSKKAVTKA [Unmod H2B variant A P K K G S K K A V T K A] | 0.000529 ± 1.4e-05 |
| GISSKAMGIMNSF [Unmod H2B variant G I S S K A M G I M N S F] | 0.00215 ± 0.00023 |
| KRSRKESYSIYVY [Unmod H2B variant K R S R K E S Y S I Y V Y] | 0.00051 ± 7.5e-05 |
| ISKKGFKKAVVKT [Unmod H2B variant I S K K G F K K A V V K T] | 0.00051 ± 8.6e-06 |
| PDPAKSAPAPKKG [Unmod H2B variant P D P A K S A P A P K K G] | 0.000868 ± 7.8e-05 |
| PKKGSKKAVTKAQ [Unmod H2B variant P K K G S K K A V T K A Q] | 0.000378 ± 7.7e-06 |
| VPKKGSKKAINKA [Unmod H2B variant V P K K G S K K A I N K A] | 0.000529 ± 4.2e-05 |

Same assay, conditions: peptide region: Unmod H2B variant; binder concentration: 1:10,000 dilution

| Binder | peptide microarray binding signal |
| --- | --- |
| KAQKKDGKKRKRS [Unmod H2B variant K A Q K K D G K K R K R S] | 0.00103 ± 2.1e-05 |
| PEPTKSAPAPKKG [Unmod H2B variant P E P T K S A P A P K K G] | 0.00205 ± 0.00015 |
| PELAKSAPAPKKG [Unmod H2B variant P E L A K S A P A P K K G] | 0.0028 ± 0.00029 |
| APKKGSKKAVTKA [Unmod H2B variant A P K K G S K K A V T K A] | 0.000571 ± 1.1e-05 |
| GISSKAMGIMNSF [Unmod H2B variant G I S S K A M G I M N S F] | 0.00348 ± 0.00045 |
| KRSRKESYSIYVY [Unmod H2B variant K R S R K E S Y S I Y V Y] | 0.000685 ± 1.5e-05 |
| ISKKGFKKAVVKT [Unmod H2B variant I S K K G F K K A V V K T] | 0.000685 ± 7.2e-06 |
| PDPAKSAPAPKKG [Unmod H2B variant P D P A K S A P A P K K G] | 0.00097 ± 9.9e-06 |
| PKKGSKKAVTKAQ [Unmod H2B variant P K K G S K K A V T K A Q] | 0.000628 ± 6.7e-06 |
| VPKKGSKKAINKA [Unmod H2B variant V P K K G S K K A I N K A] | 0.000856 ± 8.9e-06 |

Each binder was assayed against anti-H3K9me3 antibody ab8898 in the same assay as above. Conditions: peptide region: Unmod H2B variant; binder concentration: 1:2,000 dilution.
Summary of the method: as §1

| Binder | peptide microarray binding signal |
| --- | --- |
| KAQKKDGKKRKRS [Unmod H2B variant K A Q K K D G K K R K R S] | 0.000227 |
| PEPTKSAPAPKKG [Unmod H2B variant P E P T K S A P A P K K G] | 0.000649 ± 1.2e-05 |
| PELAKSAPAPKKG [Unmod H2B variant P E L A K S A P A P K K G] | 0.000951 ± 7.1e-05 |
| APKKGSKKAVTKA [Unmod H2B variant A P K K G S K K A V T K A] | 0.000211 ± 2.2e-06 |
| GISSKAMGIMNSF [Unmod H2B variant G I S S K A M G I M N S F] | 0.000695 ± 1.2e-05 |
| KRSRKESYSIYVY [Unmod H2B variant K R S R K E S Y S I Y V Y] | 0.000227 ± 4.1e-06 |
| ISKKGFKKAVVKT [Unmod H2B variant I S K K G F K K A V V K T] | 0.000257 ± 2.7e-06 |
| PDPAKSAPAPKKG [Unmod H2B variant P D P A K S A P A P K K G] | 0.000453 |
| PKKGSKKAVTKAQ [Unmod H2B variant P K K G S K K A V T K A Q] | 0.000196 ± 2.1e-06 |
| VPKKGSKKAINKA [Unmod H2B variant V P K K G S K K A I N K A] | 0.000196 ± 2.1e-06 |

Same assay, conditions: peptide region: Unmod H2B variant; binder concentration: 1:10,000 dilution

| Binder | peptide microarray binding signal |
| --- | --- |
| KAQKKDGKKRKRS [Unmod H2B variant K A Q K K D G K K R K R S] | 0.000692 ± 7.3e-06 |
| PEPTKSAPAPKKG [Unmod H2B variant P E P T K S A P A P K K G] | 0.00115 ± 2e-05 |
| PELAKSAPAPKKG [Unmod H2B variant P E L A K S A P A P K K G] | 0.00133 ± 8.2e-05 |
| APKKGSKKAVTKA [Unmod H2B variant A P K K G S K K A V T K A] | 0.000461 |
| GISSKAMGIMNSF [Unmod H2B variant G I S S K A M G I M N S F] | 0.0011 ± 1.1e-05 |
| KRSRKESYSIYVY [Unmod H2B variant K R S R K E S Y S I Y V Y] | 0.000634 ± 1.2e-05 |
| ISKKGFKKAVVKT [Unmod H2B variant I S K K G F K K A V V K T] | 0.000461 |
| PDPAKSAPAPKKG [Unmod H2B variant P D P A K S A P A P K K G] | 0.00075 ± 7.9e-06 |
| PKKGSKKAVTKAQ [Unmod H2B variant P K K G S K K A V T K A Q] | 0.000577 ± 6.2e-06 |
| VPKKGSKKAINKA [Unmod H2B variant V P K K G S K K A I N K A] | 0.000461 ± 8.7e-06 |
